# Bioassay records: PubChem BioAssay, several laboratories
# HePTP inhibitor – inhibitors of human HePTP phosphatase; P35236; recombinant HePTP phosphatase activity, OD absorbance; inhibition, % at 20 µM; actives 0.64% (n = 110,000); AID 521; in the data active means inhibition above about 50%;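 further: plate controls were vehicle for no effect and reference inhibitor for full effect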
# FXIa mix inh – factor XIa (human) inhibition, mixture screen | P03951 | purified FXIa, fluorogenic substrate, pooled mixtures | inhibition, % at 5 µM | actives 0.19% (n = 62,000) | AID 680;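 further: each value is inhibition by a whole ten-compound pool holding the compound; 0% = enzyme with no mixture and 100% = wells lacking enzyme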
# FXIIa inh mix – inhibitors of human coagulation factor XIIa, pooled mixtures; P00748; purified FXIIa, fluorogenic substrate; inhibition, % at 5 µM; actives 0.2% (n = 62,000); AID 684;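 further: 0% = enzyme without compound and 100% = no enzyme blank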
# D1 allo mod – allosteric modulators of human D1 dopamine receptor; B-score at 10 µM; actives 5.9% (n = 58,000); HEK293 D1, CRE-luciferase, dopamine EC30 potentiation; actives deviate in either direction; P21728;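 active means luminescence count or its row- and column-corrected plate score outside the 99.7% band of the plate's sample wells, on either side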
# Calb biofilm kill – kills Candida albicans biofilms; C. albicans biofilm + clotrimazole, Alamar Blue; actives 0.14% (n = 85,000); inhibition, % at 6 µM;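 active means inhibition above 20%; inactive means inhibition below 20%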;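 further: preformed 24 hr biofilms exposed to compound for 48 hr; 0% = biofilm without compound and 100% = blank killed by clotrimazole plus chlorhexidine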
# TNAP act mid DEA – human TNAP activation, intermediate phosphate acceptor. purified TNAP, CDP-star luminescence, 100 mM DEA, 30 min; active compounds read high; scale: 0 levamisole-inhibited, 1 vehicle-only enzyme. activation factor at 20 µM. 64,000 tested, under 10 active. AID 813;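 active means activation factor of at least 2 at 20 µM, relative to controls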
# Target sequence (P05186 whole entry, looked up): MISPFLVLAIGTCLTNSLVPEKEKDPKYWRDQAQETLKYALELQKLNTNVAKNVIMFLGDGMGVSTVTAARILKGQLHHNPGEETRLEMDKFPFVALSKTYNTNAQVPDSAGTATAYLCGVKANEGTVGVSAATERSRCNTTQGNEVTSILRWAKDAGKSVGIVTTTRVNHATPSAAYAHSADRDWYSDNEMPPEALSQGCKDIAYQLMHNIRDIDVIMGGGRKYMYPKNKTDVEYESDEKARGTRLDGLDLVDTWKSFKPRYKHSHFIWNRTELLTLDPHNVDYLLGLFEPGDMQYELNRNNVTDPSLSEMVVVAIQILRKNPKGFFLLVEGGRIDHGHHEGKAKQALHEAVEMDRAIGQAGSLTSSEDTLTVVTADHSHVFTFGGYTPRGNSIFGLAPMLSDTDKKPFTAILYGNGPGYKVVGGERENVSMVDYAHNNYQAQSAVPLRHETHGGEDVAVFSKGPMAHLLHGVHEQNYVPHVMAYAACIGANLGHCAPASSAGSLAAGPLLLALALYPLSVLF
# D1 PAM confirm – confirmation of human D1 dopamine receptor allosteric modulators; shares compounds with D1 allo mod; HEK293 D1 CRE-luciferase, dopamine EC30 potentiation; active compounds read high; luminescence at 10 µM; actives 88% (n = 2,200); AID 642;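 active means luminescence in either of two replicates above the same-plate mean plus 3 SD of the low-dose dopamine control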
# D1 no dopamine – secondary test of D1 modulators: activity without dopamine. shares compounds with D1 allo mod. HEK293 D1 CRE-luciferase, luminescence, no dopamine; active compounds read high. luminescence at 10 µM. actives 0.8% (n = 1,900); in the data active means luminescence above about 3900
# Isoprot counter – alters isoproterenol CRE-luciferase response in HEK293 cells | luminescence at 10 µM | actives 63% (n = 2,200) | HEK293 D1 CRE-luciferase, isoproterenol EC30 counter-screen; active compounds read high | shares compounds with D1 allo mod;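 active means luminescence in either replicate above plate mean of wells with a partly effective reference agonist dose plus 3 SD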;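 further: isoproterenol raises cAMP through native beta-adrenoceptor Gs so signal bypasses D1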
# Active calls of the source: *; · = no result given. Many of the other results were omitted from the sample, so hits are more common in it than they were. Unless noted, no stated cut-off is given here; in the data, active means inhibition above about 20% (passing the limit was not always enough); inactive means the rest.
SMILES,HePTP inhibitor,FXIa mix inh,FXIIa inh mix,D1 allo mod,Calb biofilm kill,TNAP act mid DEA,D1 PAM confirm,D1 no dopamine,Isoprot counter
Cc1cc(C)c2nc(N3CCCC(C(=O)NCCN4CCOCC4)C3)sc2c1 (stereo unspecified),12,3,3,-0.92,0,0.9,·,·,·
CC1(C)Cc2c(C#N)c(NC3CCCCC3)nc(-c3ccco3)c2CO1,9,4,3,3.4*,1,1,8368*,1616,2968
Cn1cnc2c1c(=O)n(Cc1ccc(F)cc1Cl)c(=O)n2C,-6,10,4,4*,5,0.9,6528*,1544,2836
CCOC(=O)c1ccccc1NC(=O)c1cn(CC)c2nc(C)ccc2c1=O,2,10,0,5*,7,1,4076,892,1544
c1ccc(-c2n[nH]nc2-c2ccccc2)cc1,·,10,2,17*,5,0.9,18456*,·,3416*
COc1ccccc1CC(=O)Nc1ccc(C)c(Cl)c1,2,·,·,·,·,·,·,·,·
O=C1N=c2ccc(Br)cc2=C1c1sc(=O)n(-c2cccc(Cl)c2)c1S,8,·,·,·,·,·,·,·,·
Cc1ccc(S(=O)(=O)NCCOCCNS(=O)(=O)c2ccc(C)cc2)cc1,2,-2,1,0.59,-6,0.9,·,·,·
CC1CCN(c2nc(-c3ccccc3)c(C#N)c(=O)[nH]2)CC1,4,7,-12,·,3,0.9,·,·,·
COC(=O)c1ccc2c(c1)C1C=CCC1C(c1ccc([N+](=O)[O-])cc1)N2 (stereo unspecified),10,·,·,·,·,·,·,·,·
CCOC(=O)Cc1nnc(NC(=O)c2ccccc2OCC)s1,-8,8,1,2.7*,0,0.8,8096*,1648,3560*
CCOC(=O)CSc1nc2c(c(=O)[nH]c(=O)n2C)n1C/C=C(/C)Cl,11,4,-5,3,5,0.9,·,·,·
COC(=O)c1ccccc1NC(=O)Cn1cnc([N+](=O)[O-])n1,1,·,·,·,·,·,·,·,·
COc1ccc(C(=O)NC2=C(C#N)CCC2)cc1OC,-2,-1,8,13*,7,0.9,12668*,·,2924*
Cc1sc2nc(CN3CCN(S(=O)(=O)c4cccc5nonc45)CC3)[nH]c(=O)c2c1C,10,-4,1,3.6*,10,0.8,8576*,1552,2692
CCOC(=O)C(Sc1nnc2c3ccccc3n(CC)c2n1)C(=O)OCC,2,7,4,5.2*,-5,0.8,11136*,1560,3800*
CN(C)c1nc(C#N)nc(N2CCOCC2)n1,·,·,·,·,8,·,·,·,·
Fc1ccc(-n2c(-c3ccco3)nc3nc4ccccc4nc32)cc1,2,-16,-16,15*,5,1,25288*,1548,7444*
COc1nc(-c2ccccc2)c2cc(Cl)ccc2n1,-1,·,·,·,·,·,·,·,·
N#Cc1ccc(-c2ccco2)nc1SCc1ccccc1,8,13,2,3.1*,-1,1,17912*,1576,3236
CCOc1ncccc1C(=O)OCc1nnc(-c2ccccc2)o1,6,4,2,4.1*,5,0.9,13008*,1620,3060
COc1ccc(CCNC(=O)C(=O)Nc2ccc(Cl)c(Cl)c2)cc1,7,·,·,·,·,·,·,·,·
CCOC(=O)C1=CN(c2ccc(C)c(C)c2)C=C(C(=O)OCC)C1c1ccsc1,-6,·,·,·,·,·,·,·,·
CCc1nc2sc3ccccc3c(=O)c2c(=O)n1Cc1ccco1,·,-2,1,3.4*,7,0.8,12936*,1700,2952
COC(=O)c1ccccc1NC(=O)COc1ccc(S(=O)(=O)N2CCCC2)cc1C,12,15,10,3.2*,3,0.9,5776*,1512,2704
SMILES,HePTP inhibitor,FXIa mix inh,FXIIa inh mix,D1 allo mod,Calb biofilm kill,TNAP act mid DEA,D1 PAM confirm,D1 no dopamine,Isoprot counter
CS(=O)(=O)NCc1csc(-c2ccccc2)n1,9,9,9,0,5,0.9,·,·,·
CCOc1nc(-c2ccccc2)ccc1-c1noc(-c2ccncc2)n1,5,7,-17,-0.039,5,0.9,·,·,·
Cc1ccc(N2C(N)=C(C#N)C(c3ccsc3)C3=C2CC(C)(C)CC3=O)cc1 (stereo unspecified),·,·,·,·,5,·,·,·,·
COC(=O)c1sccc1NC(=O)c1cc(-c2cccs2)nc2ccccc12,10,·,·,·,·,·,·,·,·
COc1ccc(N(CC(=O)NCc2ccccc2OC)S(=O)(=O)c2ccccc2)cc1Cl,1,·,·,·,·,·,·,·,·
c1ccc2c(c1)CCN(c1nc3ccccc3n3cnnc13)C2,3,3,5,7.9*,7,0.9,13016*,1668,4428*
C=CCn1cc(C(=O)NCCOC)c(=O)c2cc(S(=O)(=O)N(CC)CC)ccc21,1,8,13,0.78,6,0.9,·,·,·
CC1(C)Cc2c(sc3c2c(=N)n(Cc2ccco2)c(=O)n3Cc2ccc(F)cc2)CO1,5,4,3,23*,2,0.9,17584*,1640,9976*
Cc1ccc(/C=N/N=C(c2ccccc2)c2ccccc2)s1,8,·,·,·,·,·,·,·,·
N#Cc1nc(-c2cccs2)oc1NCc1ccc2c(c1)OCO2,6,·,·,16*,6,0.9,19192*,1548,6468*
O=c1oc2ccccc2n1CCCCCn1c(=O)oc2ccccc21,11,-26,-15,0.18,4,0.8,·,·,·
O=C(c1cccs1)c1coc2ccc(O)c(CN3CCOCC3)c12,9,3,7,18*,7,1,20688*,·,3180*
CCOC(=O)C1=C(CC)NC2=C(C(=O)CCC2)C1c1ccc(Cl)c(Cl)c1 (stereo unspecified),-10,·,·,·,·,·,·,·,·
COc1ccc(CCN(C)C(=O)CSc2nccn2C)cc1OC,3,4,6,4.5*,3,0.9,9340*,·,2656
Cn1cc(C(=O)c2ccccc2)cc1-c1nc2ccccc2n1C,-5,3,10,-0.019,-4,1,·,·,·
O=C1CC(N2CCN(Cc3ccc4c(c3)OCO4)CC2)C(=O)N1CCc1ccccc1 (stereo unspecified),3,2,3,2.5*,7,1,4952,960,2176
CCOc1ccccc1C(=O)Nc1ccc(C(=O)OCC(C)C)cc1,-15,·,·,·,·,·,·,·,·
CCOC(=O)c1c(NC(=O)CSc2n[nH]c(N)n2)sc(CC)c1C,6,2,10,7.9*,9,1.1,14984*,1740,4504*
COc1ccc(CN(C2CCCC2)S(=O)(=O)c2ccc(-n3cnnn3)cc2)cc1OC,7,12,-3,5.5*,8,1,10040*,1604,3256
C=CCSc1nc2c(c(=O)[nH]c(=O)n2C)n1C(C)C,1,1,6,9.5*,·,0.9,11684*,1520,3388*
COC(=O)n1c(SC)nc2ccccc21,10,2,6,5.6*,2,0.9,11396*,1220,3740*
Nc1nc(Cn2nnc(-c3ccccc3F)n2)nc(N2CCOCC2)n1,1,-1,5,3.3,·,1,·,·,·
CC(CO)(CO)NC(=O)C(F)(F)C(F)(F)C(=O)NC(C)(CO)CO,3,·,·,·,·,·,·,·,·
CCc1nnc(NC(=O)CSc2nc3cccnc3n2C2CCCCC2)s1,-1,8,-15,6.2*,-6,0.9,8624*,1648,3328*
